Hits are enriched below; roughly 10% of the tested compounds scored in any of these assays.
G9a inh = inhibitors of human histone lysine methyltransferase G9a. G9a H3K9 monomethylation, AlphaScreen, 2 h. actives 8.8% (n = 350,000). Potency, µM (highest dose often 102 µM), most hits filed as inhibitors. Q96KQ7; note: nearly all actives have a fitted effect of over 75% in size
Target sequence (Q96KQ7 913-1193 limits assumed): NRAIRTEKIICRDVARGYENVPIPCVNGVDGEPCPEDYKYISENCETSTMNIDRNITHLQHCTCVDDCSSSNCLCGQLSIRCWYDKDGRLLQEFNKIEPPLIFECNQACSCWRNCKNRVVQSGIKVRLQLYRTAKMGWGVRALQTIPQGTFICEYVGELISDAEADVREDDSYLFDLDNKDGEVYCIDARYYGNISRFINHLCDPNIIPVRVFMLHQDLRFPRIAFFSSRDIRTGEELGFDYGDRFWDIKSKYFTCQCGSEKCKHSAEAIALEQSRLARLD
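Quantitative HTS format: methyltransferase activity on a biotin-tagged H3K9 peptide is measured by AlphaScreen, using a rabbit anti-monomethyl-H3K9 antibody with streptavidin donor and anti-IgG acceptor beads. Final levels are 20 nM enzyme, 500 nM peptide, 20 uM SAM; 2 h RT.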
Six1-Eya2 blk = blocks human Six1 binding to Eya2; activity change, % (concentration not given with the values); AID 651725; AlphaScreen GST-Six1/His-Eya2 binding, biochemical; stronger effect = lower value; Q15475+O00167; actives 0.56% (n = 360,000); in the data active = activity change below about -65%; inconclusive = mostly about -30% to -63%
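AlphaScreen with GST-Six1 and His-Eya2 (5X mix: 250 nM and 500 nM), glutathione donor and nickel acceptor beads; buffer 50 mM Tris pH 8.0, 300 mM NaCl, 1 mM TCEP; 1 h at 37 C in the dark.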
JMJD2A Tudor inh = inhibitors of human JMJD2A Tudor domain; AID 504339; Potency, µM (series often up to 114 µM), usual class: inhibitors; O75164; actives 4.4% (n = 390,000); AlphaScreen JMJD2A-Tudor / H3K4me3 peptide binding; note: nearly all actives have a fitted effect of over 50% in size
CtBP-E1A blk = inhibitors of CtBP/E1A interaction. AlphaScreen GST-E1A/His-CtBP binding, 1536-well; stronger effect = lower value. actives 0.49% (n = 340,000). activity change, % (concentration not given with the values). AID 651724; in the data active = activity change below about -65%; inconclusive = mostly about -30% to -63%
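GST-E1A and His-tagged CtBP (125 nM each as 5X stock) were preincubated with pin-transferred compound for 2 h at 37 °C in the dark, then glutathione donor and nickel acceptor beads were added for 1 h before AlphaScreen reading.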
HP1b chromo inh = inhibitors of HP1-beta chromodomain binding to methylated histone tails. P83916. AlphaScreen HP1-beta / biotin-H3K9me3 peptide binding. Potency, µM (doses to about 114 µM), hits mostly inhibitors. actives 0.56% (n = 390,000). AID 540317; note: nearly all actives have a fitted effect of over 70% in size
Target sequence (P83916 whole entry, looked up): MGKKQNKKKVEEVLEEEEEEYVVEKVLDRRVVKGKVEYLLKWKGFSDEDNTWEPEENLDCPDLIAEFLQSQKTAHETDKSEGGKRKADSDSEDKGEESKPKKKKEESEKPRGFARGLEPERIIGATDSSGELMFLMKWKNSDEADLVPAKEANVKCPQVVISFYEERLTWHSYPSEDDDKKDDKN
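HP1-beta protein (50 nM final) preincubated 30 min at room temperature with biotinylated H3(1-18)K9me3 peptide (50 nM) in PBS pH 7.4, 0.01% Tween-20, then compound added for 30 min. AlphaScreen streptavidin donor/nickel chelate acceptor beads (10 ug/mL final), 30 min dark, luminescence read.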
BAZ2B inh = blocks human BAZ2B | AlphaScreen BAZ2B-H3K14Ac peptide displacement | Potency, µM (top dose mostly 114 µM), hits mostly inhibitors | Q9UIF8 | AID 504333 | actives 4.4% (n = 360,000); note: nearly all actives have a fitted effect of over 60% in size
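Protein-peptide AlphaScreen: BAZ2B 50 nM, b-H3K14Ac 50 nM, 1x PBS pH 7.4 + 0.01% Tween-20. Preincubation 30 min RT; cpd 30 min RT (top 110 uM); beads 20 min RT, light-protected.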
A number is an active result; i = inactive; ? = inconclusive; nt = no result shown; [ ] = remark or other dose. Unless noted, calls come from the whole dose curve; as a rule, active = well fitted inhibition curve with a large enough effect; inconclusive = small, poorly fitted or top-dose-only effect; inactive = no such curve, though single readings can be large or run the other way.

SMILES	G9a inh	Six1-Eya2 blk	JMJD2A Tudor inh	CtBP-E1A blk	HP1b chromo inh	BAZ2B inh
CCOc1cccc(-c2c(C(=O)N/N=C/c3ccoc3)nnn2-c2nonc2N)c1	i	i	25µM	i	i	79µM
O=C(NC(C(=O)N/N=C/c1cc([N+](=O)[O-])ccc1O)c1n[nH]c(=O)c2ccccc12)c1ccccc1 (configuration not stated)	?	-90	45µM	-88	i	32µM
COc1ccc(S(=O)(=O)N(C(=O)c2ccncc2)c2ccc(OC(=O)c3ccncc3)cc2)cc1	35µM	i	i	i	i	i
Nc1c(C(=O)Nc2ccc(C(=O)O)cc2)sc2nc3c(cc12)CCCC3	?	nt	i	nt	i	i
CCS(=O)(=O)c1ccc2c(c1)N(S(=O)(=O)c1ccc(OC)cc1)CC(C(=O)O)O2 (configuration not stated)	i	i	i	i	i	i
O=c1c(C(c2ccccc2)c2c(O)sc3ccccc3c2=O)c(O)sc2ccccc12	?	i	i	i	i	28µM
COCCOC(=O)c1c(NC(=O)COC(=O)Cc2cccc(OC)c2)sc(C(N)=O)c1C	nt	i	i	i	i	i
CCNc1ncc2nc(-c3ccccc3)c(=O)n(C3CC3)c2n1	i[12.7 µM]	nt	nt	nt	nt	nt
O=C1CS(=O)(=O)C2(C(=O)N(Cc3ccccc3)c3ccccc32)N1c1ccccc1 (configuration not stated)	i	nt	i	nt	i	i
CS(=O)(=O)N(CC(=O)NCCc1ccccc1)C1CCCCC1	?	i	i	i	i	i
CCOc1ccc2nc(SCC)[nH]c2c1	i	i	i	i	i	89.1µM
COc1ccccc1CNC(=O)CSc1nc2nc(C)c(Cc3ccccc3C)c(C)n2n1	i	nt	i	nt	i	i
CCCCCC(=O)Nc1nc(C)c(-c2csc(Nc3cc(OC)ccc3OC)n2)s1	7.1µM	i	50µM	?	?	28µM
Cc1cccc(-c2nnc(C3CCN(S(=O)(=O)c4cccc(Cl)c4)CC3)o2)c1	3.16µM	nt	i	nt	i	i
COc1ccc(NC(=S)NNC(=O)COc2ccc(Cl)cc2Cl)cc1	20µM	i	?	i	i	i
CC(=O)N1CCC2(CCCN(C(=O)Nc3cccc(F)c3)C2)CC1	i[12.7 µM]	nt	nt	nt	nt	nt
O=C(O)CCCCCN1C(=O)/C(=C/c2ccncc2)SC1=S	79µM	i	i	i	i	i
COc1ccccc1CCNC(=O)Cc1c(C)c2cc(Cl)c(O)cc2oc1=O	i	nt	i	nt	i	i
Cc1ccc(C)c(N2CCN(C(=S)Nc3ccc4nc(N5CCOCC5)cc(C)c4c3)CC2)c1	i	i	i	i	i	nt
COc1ccccc1OCCSc1nc2ccc([N+](=O)[O-])cc2s1	13µM	i	?	i	?	?
C=CCN1C(=O)/C(=C\c2cccs2)C(C(=O)OC)=C1C	50µM	i	?	i	?	40µM
Cc1nc(NCc2ccccc2)c2cc[nH]c2n1	i[12.7 µM]	i	i	nt	i	?
O=S1(=O)CC(O)C(NCc2ccco2)C1 (configuration not stated)	i	i	i	i	i	i
COc1ccc(/C=N/NC(=O)c2nnn(-c3nonc3N)c2-c2cccs2)cc1OC	i[0.0925 µM]	i	i	i	i	56µM
Cc1ccc(S(=O)(=O)/C=C/C#N)cc1	1.6µM	nt	nt	nt	nt	nt
SMILES	G9a inh	Six1-Eya2 blk	JMJD2A Tudor inh	CtBP-E1A blk	HP1b chromo inh	BAZ2B inh
COc1cc(C(=O)NCC(c2ccco2)S(=O)(=O)c2cccs2)cc(OC)c1OC (configuration not stated)	i	nt	i	nt	i	i
Oc1ccc(/C=N/N2CCOCC2)c(O)c1O	3.98µM	i	22.4µM	i	i	nt
CCC1(c2ccccc2)NC(=S)N(c2cccc(C)c2C)N1 (configuration not stated)	32µM	i	i	i	i	i
Cn1c(/N=C/c2c(O)ccc3ccccc23)nc2ccccc21	1.8µM	i	40µM	i	?	56µM
CCOC(=O)C1CCN(C(=O)C2COc3ccccc3C2)CC1 (configuration not stated)	i	nt	i	nt	i	i
CN1CCc2nc(SCC(=O)Nc3ccc(F)cc3)c(C#N)cc2C1	6.31µM	nt	nt	nt	nt	i
CCN1CCN(C(=O)c2ccc3c(c2)S(=O)(=O)c2ccccc2C3=O)CC1	50.1µM	i	i	i	i	i
CCOc1cc(CNc2ccc(O)cc2)cc(Br)c1OCc1ccccc1	?	nt	39.8µM	nt	?	?
COc1ccc(CCN(C)c2ccc(C(N)=O)cc2[N+](=O)[O-])cc1OC	i	i	i	i	i	i

Assay outcomes from PubChem BioAssay.
